Hits are enriched below; roughly 2.6% of the tested compounds scored in any of these assays.
BaF3 parental = parental Ba/F3 cell viability inhibition, counter-screen for JAK2V617F inhibitor project, murine pro-B, CellTiter-Glo luminescence; AID 1486, 2009; CellTiter-Glo ATP luminescence; 1.1% of 220,000 active; inhibition, % at 5.6 µM;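 active = inhibition above a per-campaign cutoff, the mean inhibition of all tested compounds plus 3 SD, cut at about 27% in these data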;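 also: 0% = DMSO wells and 100% = JAK Inhibitor I control wells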
KLF5 inhibitor = KLF5 expression inhibitors, primary screen, DLD-1 cells, luminescence | inhibition, % at 5 µM | 0.23% of 290,000 active | DLD-1 KLF5 promoter-luciferase reporter;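 active = inhibition above a per-plate limit of that plate's mean compound inhibition plus 3 SD, cut at about 60% in these data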;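 also: 0% = DMSO wells and 100% = LY294002 at 200 µM; higher means less KLF5 promoter-driven luciferase light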
GPR7 antag = GPR7 receptor antagonists, primary screen, cell-based, fluorescence, single concentration. GPR7-expressing cells, fluorescence antagonist assay. inhibition, % at 4.4 µM. 1.1% of 290,000 active. AID 1861, 2009; in the data active = inhibition above about 16%, passing the limit was not always enough;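 also: cells stimulated with the agonist NPW; 0% = agonist with vehicle and 100% = vehicle without agonist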
Target sequence (P48145 whole entry, looked up): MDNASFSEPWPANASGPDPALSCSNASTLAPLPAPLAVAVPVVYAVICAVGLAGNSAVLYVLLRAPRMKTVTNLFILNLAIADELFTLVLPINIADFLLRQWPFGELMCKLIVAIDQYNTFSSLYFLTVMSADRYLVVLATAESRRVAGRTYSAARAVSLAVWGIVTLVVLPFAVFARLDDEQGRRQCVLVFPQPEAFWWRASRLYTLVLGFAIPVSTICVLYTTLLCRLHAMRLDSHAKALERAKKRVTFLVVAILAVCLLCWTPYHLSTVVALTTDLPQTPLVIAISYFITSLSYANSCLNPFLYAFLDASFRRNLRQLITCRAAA
DNA FID counter = compounds displacing fluorescent DNA intercalator, primary screen, artefact control for HCV NS3 helicase inhibitor project, biochemical, FID fluorescence; DNA fluorescent intercalator displacement; inhibition, % at 7.9 µM; 0.17% of 290,000 active; in the data active = inhibition above about 37%;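 also: 0% = vehicle and 100% = reference compound; higher means more ethidium bromide displaced from hairpin DNA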
IEC-6 cytotox = cytotoxicity in IEC-6 intestinal epithelial cells, primary screen, cytotoxicity control for KLF5 inhibitor project, cell-based, luminescence. IEC-6 cytotoxicity, luminescence viability. inhibition, % at 5 µM. 0.78% of 290,000 active. AID 1825, 2009;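 also: 0% = plate median of test compound wells and 100% = cytotoxic reference compound wells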
Ba/F3 V617F tox = reduced viability of JAK2V617F-dependent Ba/F3 cells, primary screen, JAK2V617F inhibitor project, cell-based, Ba/F3 EpoR-JAK2V617F, luminescence. ATP luminescence. inhibition, % at 5.6 µM. 1.1% of 220,000 active;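 active = inhibition above the campaign mean plus 3 SD over all tested compounds, cut at about 24% in these data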;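 also: cytokine-independent growth of Ba/F3 cells driven by EpoR plus mutant JAK2; 0% = DMSO-treated cells and 100% = JAK inhibitor I control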
GPR7 antag cf = GPR7 receptor antagonists, confirmation, cell-based, fluorescence, single concentration; 52% of 2,400 active; GPR7-expressing cells, calcium fluorescence antagonist mode; inhibition, % at 4.4 µM; AID 1952, 2009; shares compounds with GPR7 antag; in the data active = inhibition above about 24%;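 also: stimulated with the GPR7 agonist NPW; 0% = agonist plus vehicle and 100% = vehicle alone without agonist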
MCHR1 antagonist = MCHR1 antagonists in cells, counter-screen for GPR7 antagonist project, cell-based, fluorescence, human. 62% of 2,400 active. shares compounds with GPR7 antag. inhibition, % at 4.4 µM. MCHR1-expressing cells, fluorescence antagonist assay;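 also: 0% = vehicle with agonist and 100% = vehicle without agonist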
Active calls of the source: *; nt = no result given. Rule as the data show it, unless noted: active = inhibition above about 22%; inactive = the rest.

SMILES	BaF3 parental	KLF5 inhibitor	GPR7 antag	DNA FID counter	IEC-6 cytotox	Ba/F3 V617F tox	GPR7 antag cf	MCHR1 antagonist
CC(C)C(c1nnnn1Cc1ccc(F)cc1)N1CCN(Cc2ccc3c(c2)OCO3)CC1 (configuration not stated)	3.5	-9.4	26.7*	7.0	3.6	0.1	5.9	24.9*
COc1ccc(C2OC(=O)CC2C(=O)NC2CCCCCC2)cc1OC (configuration not stated)	-1.2	-16.3	26.4*	-6.8	0.6	-3.4	-8.9	-1.8
O=C(Nc1nc(-c2ccccc2)cs1)c1cccc(S(=O)(=O)N2CCN(Cc3ccccc3)CC2)c1	2.4	-11.8	-2.5	-2.4	4.5	-1.0	nt	nt
O=C(COC(=O)C1CCN(S(=O)(=O)c2cccc3cccnc23)CC1)c1ccc([N+](=O)[O-])cc1	-2.8	-17.1	-4.6	1.0	4.9	0.6	nt	nt
COc1cc(CN2CCC(CO)(Cc3cccc(C(F)(F)F)c3)CC2)ccc1F	1.4	4.6	34.3*	30.9	-3.5	-0.3	18.0	44.2*
CC1CCC(C(C)C)C(OC(=O)C[n+]2cc(-c3ccc(Cl)cc3)n3c2CCC3)C1 (configuration not stated)	-2.5	-119.2	28.3*	22.7	5.8	-0.4	38.5*	51.0*
CCCc1nnc(NC(=O)c2nc(S(=O)(=O)Cc3cccc(C)c3)ncc2Cl)s1	nt	4.0	-3.5	-60.0	6.9	nt	nt	nt
CCCCc1ccc(N/C(N)=N/c2nc(C)cc(C)n2)cc1	35.0*	-2.7	96.6*	15.9	11.9	41.1*	92.7*	102.9*
Oc1ccc(/C=N/N2CCN(C3c4ccccc4-c4ccccc43)CC2)cc1	-3.5	-30.5	-13.0	-9.9	0.1	0.1	nt	nt
N/N=C(/Cc1nc2ccccc2[nH]1)c1ccc([N+](=O)[O-])cc1	9.1	-18.9	36.1*	9.1	1.3	3.7	1.8	21.3
c1ccc(Cn2nnnc2C(c2cccs2)N2CCc3ccccc3C2)cc1 (configuration not stated)	-0.7	1.7	22.5*	-12.7	-2.5	-4.1	-6.4	38.8*
O=[N+]([O-])c1cc(Oc2cccnc2)cc([N+](=O)[O-])c1	-2.9	-18.3	3.4	6.6	-10.4	-3.6	nt	nt
Cc1ccc(Cl)cc1N1CCN(C(=O)c2ccc3c(c2)CCN3S(C)(=O)=O)CC1	nt	3.2	28.6*	-59.4	4.3	nt	25.4*	16.8
CCOC(=O)CSc1nc2c(sc(=S)n2Cc2ccco2)c(=O)n1-c1ccccc1	2.0	-0.5	22.5*	-18.8	-8.8	-2.9	17.3	45.0*
CC(=O)c1ccc(NC(=S)N(CCCN(C)C)Cc2ccccc2)cc1	2.1	-29.4	5.9	19.5	3.4	-5.0	nt	nt
CCC1CCCCN1CCCNC(=O)Cn1cnc2sc(C)c(S(=O)(=O)N3CCC(C)CC3)c2c1=O (configuration not stated)	nt	17.4	-3.3	9.3	-3.5	nt	nt	nt
O=c1c(O)c(-c2cccs2)oc2ccccc12	13.9	-31.1	-0.2	-0.4	3.6	2.3	nt	nt
COc1cccc(N2CCc3c(C)nc4ccc(Cl)cc4c32)c1	nt	-9.5	35.6*	1.6	14.5	nt	33.4*	33.8*
O=C(N/N=C/c1ccc([N+](=O)[O-])o1)c1cc(-c2ccncc2)nc2ccccc12	3.6	-0.7	5.1	-14.4	-5.4	-1.1	nt	nt
O=C(Cc1ccccc1)NCC1CCCO1 (configuration not stated)	1.3	-10.3	0.9	1.5	-5.2	-2.5	nt	nt
C[C@@H](C(=O)NC1CCCC1)N1C(=O)N2CCc3c([nH]c4ccccc34)[C@@]2(C)C1=O	nt	-15.3	25.7*	-34.1	6.1	nt	23.3	5.8
COc1cccc(C(C)NC(=O)Nc2ccccc2Cl)c1 (configuration not stated)	-1.1	-15.2	-15.5	-5.3	7.1	-3.5	nt	nt
COC(=O)c1ccc(-c2nc(CN3CCC(C(=O)N4CCOCC4)CC3)c(C)o2)cc1	nt	-5.5	1.6	0.9	1.4	nt	nt	nt
CCCC(=O)NC(c1ccc2c(c1)OCO2)c1cc(Cl)c2cccnc2c1O (configuration not stated)	-0.6	14.8	-13.2	-7.7	-8.6	-5.1	nt	nt
Cc1cccc(N2CC(C(=O)OCC(=O)c3ccc(OC(=O)c4cccs4)cc3)CC2=O)c1C (configuration not stated)	3.1	-39.9	30.2*	-29.2	4.1	3.4	18.1	57.8*
SMILES	BaF3 parental	KLF5 inhibitor	GPR7 antag	DNA FID counter	IEC-6 cytotox	Ba/F3 V617F tox	GPR7 antag cf	MCHR1 antagonist
CCOC(=O)Cc1csc(NC(=O)COc2ccc(N(C)S(=O)(=O)c3ccc(C)cc3)cc2)n1	5.1	-5.9	32.3*	-27.0	5.5	4.7	27.1*	66.8*
Cc1sc2nc[nH]c(=S)c2c1-c1ccccc1	8.6	-4.4	27.4*	-8.1	-7.8	1.7	-2.1	7.3
Cn1cnc([N+](=O)[O-])c1Sc1ccc(C(C)(C)C)cc1	-5.7	-10.4	27.4*	-18.2	5.9	11.1	38.0*	26.3*
CCCCn1c(=N)n(CC(=O)O)c2ccccc21	4.2	-15.9	-8.2	1.9	-10.3	-0.7	nt	nt
COc1cc(/C=N/NC(=O)c2ccc(CSc3nc4ccccc4[nH]3)cc2)cc(OC)c1OC	1.8	-26.5	2.5	-28.6	-1.7	0.2	nt	nt
Cc1cc(C(F)(F)F)c(C#N)c(SCC(=O)Nc2nc3ccccc3s2)n1	1.2	-36.3	-4.1	-4.0	4.8	1.5	nt	nt
CCOC(=O)c1[nH]c(C)c(C(=O)Nc2ccc(C)c(F)c2)c1C	6.2	0.3	-2.4	-18.2	8.4	1.2	nt	nt
CC1CCCCN1C(=O)c1ccc(Br)o1 (configuration not stated)	nt	-9.1	8.0	-5.6	1.1	nt	nt	nt
Cc1cccc(C)c1-n1c(SCC(=O)N2CC(=O)Nc3ccccc32)nc2ccccc2c1=O	4.7	-12.2	16.3	-27.2	-2.4	-0.7	nt	nt
O=C(CN1C(=O)NC2(CCCC2)C1=O)Nc1ccc(Cl)cc1F	nt	-13.1	1.1	-4.8	-2.4	nt	nt	nt
CCc1ccc(OCC(=O)Nc2ccc3c(c2)COC3=O)cc1	-0.2	-3.0	35.9*	-1.4	-4.1	-3.5	21.1	36.9*
Cc1c(C(=O)N2CCCCC2C)sc2ncnc(N3CCc4ccccc4C3)c12 (configuration not stated)	6.2	5.7	26.8*	-43.1	7.7	-0.1	20.3	34.7*
CC(C)C[C@@H](CO)N1CCN(Cc2ccccc2)CCC1=O	nt	-21.0	10.3	-4.1	3.5	nt	nt	nt
O=C(Nc1ccc(OC(F)F)cc1)Nc1cccc(C(F)(F)F)c1	2.1	-20.3	39.0*	9.8	2.8	0.0	53.8*	68.0*
